Data on 13 compounds can be found in PubChem BioAssay (NCI).

Some test systems named below: SR leukemia; RPMI-8226 leukemia; OVCAR-8 ovarian; OVCAR-5 ovarian; OVCAR-4 ovarian; SK-OV-3 ovarian; IGROV1 ovarian; OVCAR-3 ovarian; HS 578T breast; NCI/ADR-RES ovarian.
Holding throughout (test): NCI-60 one-dose screen, 48 h (100 = growth as untreated, 0 = no growth, -100 = all killed)
Settings in all cases: 10 µM unless noted

About 83,000 compounds went through this panel and 20% of them were active in at least one assay; those are over-represented in the sample as a whole.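 Step 1: grow cells in 96-well plates. Step 2: add test compound at a single concentration. Step 3: incubate 48 h. Step 4: record percent growth.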 Unmarked numbers belong to inactive results. The source made the active and inactive calls. Rule for the calls: active = growth percent below 10; inactive = the rest.

`O=C(Nc1ncccc1OCc1ccccc1)NC1CCCCCC1`: the growth in the assay on SR leukemia is 61.5%; in the assay with RPMI-8226 leukemia it was 68.1%; with OVCAR-8 ovarian, 104%; in the assay with OVCAR-5 ovarian, 95%; with OVCAR-4 ovarian, 84.6%; in the assay on SK-OV-3 ovarian, 110%. Further, the growth is 89.1% with IGROV1 ovarian, 89.1% in the assay on OVCAR-3 ovarian, 105% in the assay on HS 578T breast and 89.7% in the assay with NCI/ADR-RES ovarian.
Turning to `CCN1C(=O)N(CC)C2C1N=C(SCc1ccc(Cl)cc1)N2/N=C/C=C/c1ccccc1OC` (stereo not given), the growth with SR leukemia is 18.4%; in the assay on RPMI-8226 leukemia, 11.2%; in the assay with OVCAR-8 ovarian, 56.8%; in the assay on OVCAR-5 ovarian, 98.6%; in the assay on OVCAR-4 ovarian, 69.9%; with SK-OV-3 ovarian it was 70.4%. Further, the growth was 78.6% in the assay with IGROV1 ovarian, 50.6% in the assay with OVCAR-3 ovarian, 57.3% in the assay with HS 578T breast and 26.4% in the assay on NCI/ADR-RES ovarian.
`Cc1ccc(C(=O)c2ccc(CC(=O)NN3C(=O)c4ccccc4C3=O)n2C)cc1`: the growth in the assay on SR leukemia is 110%; in the assay with RPMI-8226 leukemia it was 100%; in the assay on OVCAR-8 ovarian, 98.9%; in the assay with OVCAR-5 ovarian it was 93.7%; in the assay on OVCAR-4 ovarian, 101%; with SK-OV-3 ovarian, 109%. In addition, the growth in the assay on IGROV1 ovarian is 98.6%; in the assay with OVCAR-3 ovarian, 107%; in the assay with HS 578T breast, 104%; in the assay with NCI/ADR-RES ovarian, 99.1%.
With `CCc1n(Cc2ccc3ccccc3n2)cc[n+]1Cc1ccc2ccccc2n1`, the growth is 30.2% in the assay with SR leukemia; -1.65% (active) with RPMI-8226 leukemia; 27.1% with OVCAR-8 ovarian; 43.2% in the assay with OVCAR-5 ovarian; 14.5% with OVCAR-4 ovarian; 33.4% in the assay with SK-OV-3 ovarian. The growth with IGROV1 ovarian was 30%; in the assay with OVCAR-3 ovarian, 14.2%; in the assay with HS 578T breast it was 44.8%; in the assay on NCI/ADR-RES ovarian, 104%.
Take `COc1cc2nc3sc(C(=O)Nc4ccc(C(=O)OC(C)C)cc4)c(C(=O)Nc4ccc(Cl)cc4C)n3c(=O)c2cc1OC`: the growth in the assay on SR leukemia was 19.5%; with RPMI-8226 leukemia, 52.7%; in the assay on OVCAR-8 ovarian, 35.4%; with OVCAR-5 ovarian, 70%; with OVCAR-4 ovarian, 69.5%; in the assay on SK-OV-3 ovarian it was 91.4%. The growth with IGROV1 ovarian is 17%; in the assay on OVCAR-3 ovarian, 77.2%; with HS 578T breast, 58.9%; in the assay with NCI/ADR-RES ovarian, 62.3%.
Turning to `CS(=O)(=O)c1nnc(-c2ccccc2)s1`, the growth is 40.3% in the assay on SR leukemia; 99.5% in the assay on RPMI-8226 leukemia; 97.4% with OVCAR-8 ovarian; 99.3% with OVCAR-5 ovarian; 99.5% in the assay with OVCAR-4 ovarian; 98.8% in the assay on SK-OV-3 ovarian. For the same compound, the growth in the assay with IGROV1 ovarian was 103%; in the assay with OVCAR-3 ovarian, 99.3%; in the assay on HS 578T breast it was 108%; in the assay on NCI/ADR-RES ovarian, 104%.
In the case of `O=C1NC(=O)/C(=C/c2c(-c3ccccc3)nc3sc(COc4ccccc4)nn23)S1`, the growth was 90.2% in the assay on SR leukemia; 84.4% in the assay with RPMI-8226 leukemia; 105% in the assay on OVCAR-8 ovarian; 115% in the assay on OVCAR-5 ovarian; 93.4% in the assay on OVCAR-4 ovarian; 105% in the assay with SK-OV-3 ovarian. Further, the growth in the assay with IGROV1 ovarian is 112%; with OVCAR-3 ovarian it was 110%; in the assay with HS 578T breast it was 105%; in the assay with NCI/ADR-RES ovarian, 100%.
Regarding `C#CCO[C@H]1CC(CC#C)(CC#C)C(=O)[C@@H]2[C@H]1[C@H]1C[C@@H]3[C@@]4(C)CCC[C@@](C)(C(=O)OC)[C@@H]4CC[C@@]23C=C1C(C)C`, the growth with SR leukemia is -4.27% (active); in the assay on RPMI-8226 leukemia, 54.2%; in the assay with OVCAR-8 ovarian it was 58.4%; in the assay with OVCAR-5 ovarian, 92.3%; with OVCAR-4 ovarian, 85.2%; in the assay with SK-OV-3 ovarian it was 95.8%. The growth is -64.2% (active) with IGROV1 ovarian, 71.7% in the assay with OVCAR-3 ovarian, 94.2% in the assay with HS 578T breast and 78.5% with NCI/ADR-RES ovarian.
`COc1ccc(/C=C/C(=O)c2cc(OC)c(OC)c(OC)c2)cc1OCC(=O)Nc1nc2ccc(OC(F)(F)F)cc2s1`: the growth with SR leukemia is 11.6%; in the assay with RPMI-8226 leukemia, 6.47% (active); in the assay on OVCAR-8 ovarian it was 3.67% (active); in the assay on OVCAR-5 ovarian, 96.3%; in the assay on OVCAR-4 ovarian, -7.18% (active); with SK-OV-3 ovarian it was -11.8% (active). The growth is -1.97% (active) in the assay with IGROV1 ovarian, -77.3% (active) in the assay with OVCAR-3 ovarian, -20.8% (active) in the assay with HS 578T breast and -13.5% (active) with NCI/ADR-RES ovarian.
For the compound `CNCc1cccc2c1OCCOCCOCCNS(=O)(=O)c1ccc(cc1)-c1cnc(N)c(n1)C(=O)N2`, the growth with SR leukemia is 3.81% (active); in the assay on RPMI-8226 leukemia it was 65.6%; with OVCAR-8 ovarian, 28%; with OVCAR-5 ovarian, 56.3%; in the assay with OVCAR-4 ovarian, 50.4%; in the assay on SK-OV-3 ovarian, 27.9%. The growth in the assay with IGROV1 ovarian is 24.8%; in the assay on OVCAR-3 ovarian it was 2.52% (active); in the assay on HS 578T breast it was 48.7%; in the assay with NCI/ADR-RES ovarian, 108%.
Consider `Cc1ccc2c(=O)cc(C(=O)Nc3sc4c(c3C(=O)NCc3cccnc3)CCCC4)oc2c1C`, for which the growth with SR leukemia was 89.8%; in the assay on RPMI-8226 leukemia it was 102%; in the assay on OVCAR-8 ovarian, 98.4%; with OVCAR-5 ovarian it was 105%; in the assay on OVCAR-4 ovarian, 105%; in the assay with SK-OV-3 ovarian, 100%. For the same compound, the growth was 100% in the assay with IGROV1 ovarian, 106% in the assay with OVCAR-3 ovarian, 91.7% in the assay with HS 578T breast and 98.9% in the assay with NCI/ADR-RES ovarian.
With `COc1ccc(/C=C/C(=O)c2ccc(NC(=O)CSc3nc4c([nH]3)c(=O)n(C)c(=O)n4C)cc2)cc1OC`, the growth in the assay on SR leukemia was 36.6%; in the assay on RPMI-8226 leukemia, 85.9%; in the assay with OVCAR-8 ovarian, 89.7%; in the assay with OVCAR-5 ovarian, 83.9%; with OVCAR-4 ovarian it was 72.6%; in the assay with SK-OV-3 ovarian, 102%. For the same compound, the growth in the assay with IGROV1 ovarian is 71.3%; in the assay on OVCAR-3 ovarian, 70%; in the assay with HS 578T breast, 81.3%; in the assay with NCI/ADR-RES ovarian, 96.1%.
With `CC1(C)CC2=C3C=C[C@@H]4[C@@]5(C)CCC(=O)C(C)(C)[C@@H]5CC[C@@]4(C)[C@]3(C)CC[C@@]2(C(=O)O)C[C@H]1O`, the growth in the assay on SR leukemia is 24.4%; with RPMI-8226 leukemia it was -7.05% (active); in the assay with OVCAR-8 ovarian, 32.6%; with OVCAR-5 ovarian, 74.4%; with OVCAR-4 ovarian, 24.4%; with SK-OV-3 ovarian it was 1% (active). Further, the growth in the assay on IGROV1 ovarian was 16.5%; with OVCAR-3 ovarian it was 11.6%; with HS 578T breast, 58.1%; in the assay with NCI/ADR-RES ovarian, 33.3%.
